IL1B secr inh: qHTS for Inhibitors of Inflammasome Signaling: IL-1-beta AlphaLISA Primary Screen; hit rate 4.7% among 360,000; AID 743279, 2014; activity change, % at 57.5 µM; THP-1 LPS/ATP IL-1B secretion, AlphaLISA, 16 h; stronger effect = lower value; in the data active = activity change below about -50%; inconclusive = mostly about -30% to -49%; note: % is set by controls: 0 for no effect and ±100 for the full control effect
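THP-1 cells pretreated 1 hr with compounds (up to 57.5 uM final), then stimulated with LPS (250 ng/mL final) plus ATP (1.25 mM final); secreted IL-1B measured by AlphaLISA after 16 hr, decreased signal indicating inhibition.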
S2 tox: Viability Counterscreen for Primary qHTS for Inhibitors of ATXN expression. S2 cells (HEK-293 line with an ATXN2-luciferase reporter) viability, CellTiter-Fluor protease fluorescence, 24 h. Potency, µM (top dose mostly 56.7 µM), hits mostly cytotoxic. hit rate 0.49% among 400,000. AID 651635, 2014; note: potency is the fitted concentration of half-maximal effect; nearly all actives have a fitted effect of over 40% in size
Integrin act MD: qHTS for Activators of Integrin-Mediated Alleviation for Muscular Dystrophy; Potency, µM (titrated, usually from 38.3 µM), for the others: top-dose activation, hits mostly activators; AID 624291, 2012; alpha7betagal myoblasts, beta-gal FDG fluorescence, 48 h; hit rate 0.064% among 350,000;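 note: potency is the fitted concentration of half-maximal effect; 100% = response of the positive control SU9516; nearly all actives have a fitted effect of over 60% in size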
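Alpha7betagal+/- myoblasts (passage 13) were plated 16-24 hr, then exposed to compounds (1:260 dilution of DMSO stock) for 48 hours at 37C. After MPER lysis, β-galactosidase reporter activity was read as FDG fluorescence (ex 480/em 540) after 30 minutes.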
D3 ag: qHTS of D3 Dopamine Receptor Agonist: qHTS. D(3) dopamine receptor (Homo sapiens), P35462. D3R DiscoveRx beta-arrestin cells, luminescence, 90 min. max activation, %. hit rate 0.58% among 410,000; in the data active = max activation above about 30%; note: 0% is about no effect
Target sequence (P35462 whole entry, looked up): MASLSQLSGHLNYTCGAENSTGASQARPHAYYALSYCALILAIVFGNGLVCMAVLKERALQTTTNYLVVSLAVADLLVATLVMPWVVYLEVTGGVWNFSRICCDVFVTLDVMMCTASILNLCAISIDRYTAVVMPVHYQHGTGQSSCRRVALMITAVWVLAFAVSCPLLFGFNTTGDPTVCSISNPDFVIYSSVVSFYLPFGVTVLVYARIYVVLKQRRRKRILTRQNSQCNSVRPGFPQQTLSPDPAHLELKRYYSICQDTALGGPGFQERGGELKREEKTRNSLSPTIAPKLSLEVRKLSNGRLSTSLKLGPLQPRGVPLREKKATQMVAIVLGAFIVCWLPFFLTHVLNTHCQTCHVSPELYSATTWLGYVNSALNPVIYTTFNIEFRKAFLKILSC
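Cells at 1500/well, incubated overnight, then treated with pinned compounds (dopamine as control) for 90 min at 37 degrees C. DiscoveRx reagent added for 30 - 60 minutes at room temperature; luminescence read.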
ATXN2 expr inh: Primary qHTS for Inhibitors of ATXN expression | HEK-293 ATXN2-luciferase reporter, luminescence, 24 h | Potency, µM (highest dose often 57 µM), for the others: at the highest dose activity change, negative = inhibition, actives largely listed as inhibitors | hit rate 0.72% among 360,000; note: potency is the fitted concentration of half-maximal effect; % is set by controls: 0 for no effect and ±100 for the full control effect; nearly all actives have a fitted effect of over 55% in size
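qHTS (up to 57 uM final) was run with 24 h compound exposure of reporter cells at 37 °C. Each well was multiplexed: SteadyGlo luminescence measured ATXN2-luciferase expression after a fluorogenic Gly-Phe-AFC viability readout (25 uM final).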
D3 antag: qHTS of D3 Dopamine Receptor Antagonist: qHTS; AID 652054, 2013; hit rate 2.5% among 360,000; D3R cells, DiscoveRx beta-arrestin luminescence, antagonist mode; stronger effect = lower value; D(3) dopamine receptor (Homo sapiens), P35462; max response, negative = inhibition, %; in the data active = max response below about -50%; inconclusive = no clear call, values can overlap the other calls; note: % is set by controls: 0 for no effect and ±100 for the full control effect
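Cells expressing the human receptor were seeded at 1500 cells/well, incubated overnight at 37 degrees C in 5% CO2, then exposed to library compounds with dopamine controls for 90 minutes at 37 degrees C before luminescent detection.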
Numbers without * were called inactive; i = inactive; ? = inconclusive; nt = not tested or not shown; [ ] = another dose, or the depositor's remark. Rows were chosen to be rich in hits. Some 7% of all compounds tested hit in one or more screens of this group. Unless noted, calls come from the whole dose curve; as a rule, active = well fitted curve in the direction sought with a large enough effect; inconclusive = small, poorly fitted or top-dose-only effect, or another doubt; inactive = no such curve, though single readings can be large; an effect the other way counts as inactive or inconclusive.

SMILES | IL1B secr inh | S2 tox | Integrin act MD | D3 ag | ATXN2 expr inh | D3 antag
OC1OC[C@@H](O)[C@H](O)[C@@H]1O (stereo partly drawn) | nt | nt | nt | 1.1 | nt | nt
COc1cccc(NC(=O)CN(C)C(=O)CN2C(=O)NC(C)(c3ccc4ccccc4c3)C2=O)c1 (stereo not drawn) | -6.0 | i | 0.7% | 0.2 | -2.1% | -7.3
O=C(N/C(=C\c1cccc([N+](=O)[O-])c1)C(=O)N1CCOCC1)c1ccc([N+](=O)[O-])cc1 | -1.4 | ? | -9.3% | 0.2 | nt | 3.8
COc1ccc(NC(=O)CN2C(=O)COc3ccc(S(=O)(=O)N4CCCCC4)cc32)c(OC)c1 | -54.0* | ? | 13.8% | 1.0 | 2.1% | -7.4
c1ccn(-c2ccc(-c3ccn[nH]3)cc2)c1 | 3.9 | ? | 0.0% | 2.9 | nt | -0.8
O=C(c1ccccc1)c1cnc(Nc2ccccc2Cl)s1 | -57.8* | ? | 31.4% | -3.5 | 84.4% | 16.2
Cc1ccccc1NC(=O)COC(=O)CNC(=O)c1sc2ccccc2c1Cl | 8.4 | i | 6.7% | -11.5 | -10.5% | -17.5
COCCNCCCCOc1ccc(Br)cc1C | -29.3 | i | -68.4% | -31.0 | -25.3% | -0.1
Cc1ccc(-c2csc(NC(=O)c3cccc(S(=O)(=O)N4CCN(C)CC4)c3)n2)cc1 | 14.8 | i | 15.6% | -2.2 | -27.7% | -25.3
COCCn1nnnc1C(c1cccs1)N1CCN(c2cc(C)ccc2C)CC1 (stereo not drawn) | -52.9* | i | 2.3% | -10.9 | 3.5% | 3.3
COc1ccc(CNC(=O)CC(NC(N)=O)c2ccccc2Cl)cc1OC (stereo not drawn) | -4.4 | i | -17.4% | -20.2 | -9.6% | -22.7
O=C(NCc1ccc2c(c1)OCO2)C1CCN(Cc2cnn(-c3ccccc3)c2-n2cccc2)CC1 | ? | i | 19.9% | -12.9 | -5.8% | ?
O=C(Nc1ccncc1)c1cc2ccccc2cc1O | -88.1* | ? | -14.4% | 4.7 | 12.4% | 29.4
Cc1nc(NCc2ccco2)c2c(C)c(C)sc2n1 | -76.8* | ? | -16.6%[7.66 µM] | 9.8 | 11.2µM* | -4.7
COc1ccc(C(CNC(=O)CNC(=O)c2ccccc2)N2CCCC2)cc1 (stereo not drawn) | -5.0 | i | -25.1% | -12.9 | 8.5% | ?
OC(CNc1ccccc1)COc1ccc(OCC(O)CNc2ccccc2)cc1 (stereo not drawn) | -50.8* | ? | -7.3% | 0.6 | ? | -20.0
N#C/C(=N\Nc1ccc([N+](=O)[O-])cc1)C(=N)N1CCOCC1 | 3.0 | ? | 17.5% | 19.5 | 25.7% | 0.9
O=c1[nH]c(CN2CCN(Cc3ccccc3)CC2)nc2scc(-c3ccccc3)c12 | 30.2 | i | 17.7% | -41.2 | -21.8% | -82.0*
COc1ccc(CCn2c(=N)c(C(=O)NCc3ccco3)cc3c(=O)n4ccccc4nc32)cc1 | -53.6* | ? | 5.2% | -0.7 | -37.6% | -20.6
COc1ccc2oc(C(=O)OC/C(O)=C(\C#N)c3nc4ccccc4[nH]3)c(C)c2c1 | 59.5 | i | 3.8% | 4.0 | -25.0% | -21.3
CCN1CCN(CC(=O)Nc2ccc(Cl)c(S(=O)(=O)N(C)C)c2)CC1 | 0.0 | i | -27.2% | -16.9 | nt | 3.9
CC(=O)Nc1cc(-c2cccc(C)c2)cn2c(-c3ccc(S(C)(=O)=O)cc3)cnc12 | -57.4* | i | nt | 5.4 | -9.9% | 23.4
COc1ccc(C(=O)OCc2c(F)cccc2Cl)cc1S(=O)(=O)N1CCOCC1 | -3.8 | ? | -14.2% | 0.5 | nt | 23.3
COc1ccc(CN(C)C[C@@H]2OCCCC[C@H](C)Oc3ccc(NC(=O)Cc4ccccc4)cc3C(=O)N([C@@H](C)CO)C[C@@H]2C)cc1 | -7.3 | ? | 8.7% | -4.0 | 3.3% | -6.4
O=C(ONc1ccc(N=NC(=O)c2ccccc2O)cc1)c1ccccc1 | 38.8 | 1.26µM* | -4.0% | -3.0 | -16.6% | 8.0
SMILES | IL1B secr inh | S2 tox | Integrin act MD | D3 ag | ATXN2 expr inh | D3 antag
COc1ccc(NC(=O)c2cc(-c3cc(F)ccc3OC)n[nH]2)c(C)c1 | ? | i | nt | -8.4 | 7.6% | -51.2*
O=[N+]([O-])c1ccc(Sc2cc[n+]([O-])c3ccccc23)c([N+](=O)[O-])c1 | -108.2* | ? | -8.1% | -13.3 | 8.6% | ?
COc1ccc([N+](=O)[O-])cc1NC(=O)C(C)N(C)Cc1ccc(Br)cc1 (stereo not drawn) | 16.0 | ? | -25.8% | -24.0 | -9.2% | -64.3*
O=C(COC(=O)CN1C(=O)C2CCCCC2C1=O)NNC(=O)c1ccc(Cl)cc1 (stereo not drawn) | 5.4 | i | -14.4% | -2.7 | 6.3% | -74.7*
O=C1Nc2ccc(F)cc2C12Nc1ccccc1-c1nnc(SCc3ccccc3)nc1O2 (stereo not drawn) | 6.8 | i | 0.0% | -37.4 | -6.7% | -80.6*
NC(=S)N/N=C\c1c(OCc2ccccc2Cl)ccc2ccccc12 | -18.8 | i | ? | -20.7 | ? | -18.1
Cc1cc2c(nc1C)CCCN2C[C@@H](C)O/N=C1/[C@H]2CCn3c(=O)n(-c4ccccc4)c(=O)n3[C@H]2[C@H](O)[C@@H]2O[C@H]12 | -54.3* | i | 21.8% | -5.9 | -10.5% | -25.8
CC(C)CN1CC(=O)N2C(c3ccccc3)c3[nH]c4ccccc4c3C[C@H]2C1=O (stereo partly drawn) | 0.0 | i | -45.7% | 15.7 | 0.4% | 35.2
CC1(C)C(=O)Nc2ccccc2N1C(=O)Cn1ncc(Cl)c(Cl)c1=O | -99.0* | 20µM* | -54.7% | 1.6 | nt | -12.6
CC1CCN(S(=O)(=O)c2ccc(S(=O)(=O)N3CCCC3)cc2)CC1 | 18.9 | ? | 8.91µM* | 34.2* | -1.0% | 5.7
CC1CCCN(c2c3c(nc4ccccc24)CCCC3)C1 (stereo not drawn) | -89.2* | ? | 4.4% | 24.3 | ? | -5.4
CN=c1sc(C(=O)Nc2cccc(Cl)c2)cc(=O)n1C | -14.1 | ? | -9.2% | -8.2 | ? | -51.3*
C[C@H](CO)N1C[C@H](C)[C@@H](CN(C)C(=O)Nc2ccc(C(F)(F)F)cc2)Oc2ccc(NS(=O)(=O)c3ccccc3)cc2C1=O | -11.7 | ? | 17.8% | 30.8* | 0.0% | 18.0
CCOC(=O)Cn1nc(C)cc1NC(=O)c1cc(OC)c(OC)c(OC)c1 | -78.4* | ? | -13.1% | -1.4 | nt | -4.0
Nc1cc(=O)nc(SCC(=O)Nc2cccc3ccccc23)n1CCc1ccccc1 | -6.4 | i | 14.8% | -2.9 | -8.6% | -0.8
O=C1OC(c2ccccc2)/C(=C(/O)c2ccc(Cl)cc2)C1=O (stereo not drawn) | -11.2 | i | 11.9% | -5.0 | -4.1% | -61.9*
CN(C(=O)c1cccc(NC(=O)Cc2cccc(NC(=O)C3CCN(C(=O)C4CC4)CC3)c2)c1)C1CCC1 | -12.3 | i | -0.3% | -2.1 | 3.9% | -3.0
CC(=O)c1ccc(NC(=O)C(C)N(C)CC(=O)Nc2cccc(F)c2)cc1 (stereo not drawn) | 8.9 | i | 16.3% | 6.9 | -14.3% | -18.2

High-throughput results (PubChem)
